In test [1] the target is 5'-AMP-activated protein kinase catalytic subunit alpha-2 (Homo sapiens) (UniProt P54646). The following applies: at 1 µM.
Test [2] deals with T1, NUAK family SNF1-like kinase 1 (Homo sapiens) (UniProt O60285).
T1 sequence (whole entry): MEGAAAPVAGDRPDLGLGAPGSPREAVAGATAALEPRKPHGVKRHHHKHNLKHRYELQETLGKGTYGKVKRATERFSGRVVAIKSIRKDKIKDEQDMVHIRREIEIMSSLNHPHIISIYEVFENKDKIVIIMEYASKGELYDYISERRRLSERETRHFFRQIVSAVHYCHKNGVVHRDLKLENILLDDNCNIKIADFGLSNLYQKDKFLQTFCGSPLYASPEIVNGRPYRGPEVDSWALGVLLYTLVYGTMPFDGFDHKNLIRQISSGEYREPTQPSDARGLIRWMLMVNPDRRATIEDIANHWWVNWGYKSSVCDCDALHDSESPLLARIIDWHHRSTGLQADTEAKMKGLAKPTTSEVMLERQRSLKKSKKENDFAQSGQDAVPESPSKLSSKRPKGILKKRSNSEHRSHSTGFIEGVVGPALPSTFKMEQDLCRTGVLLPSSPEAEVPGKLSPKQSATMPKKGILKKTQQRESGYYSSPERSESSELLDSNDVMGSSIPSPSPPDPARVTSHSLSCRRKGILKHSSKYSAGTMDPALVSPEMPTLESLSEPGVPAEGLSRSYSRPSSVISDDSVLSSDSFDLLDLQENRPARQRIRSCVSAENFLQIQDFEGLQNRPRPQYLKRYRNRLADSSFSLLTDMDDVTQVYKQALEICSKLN
The note with it: at 0.1 µM.

The target of test [3] is T1, NUAK family SNF1-like kinase 1 (Homo sapiens). The note with it: at 1 µM.
Test [4] concerns the target T2, Serine/threonine-protein kinase BRSK1 (Homo sapiens) (UniProt Q8TDC3).
T2 sequence (whole entry): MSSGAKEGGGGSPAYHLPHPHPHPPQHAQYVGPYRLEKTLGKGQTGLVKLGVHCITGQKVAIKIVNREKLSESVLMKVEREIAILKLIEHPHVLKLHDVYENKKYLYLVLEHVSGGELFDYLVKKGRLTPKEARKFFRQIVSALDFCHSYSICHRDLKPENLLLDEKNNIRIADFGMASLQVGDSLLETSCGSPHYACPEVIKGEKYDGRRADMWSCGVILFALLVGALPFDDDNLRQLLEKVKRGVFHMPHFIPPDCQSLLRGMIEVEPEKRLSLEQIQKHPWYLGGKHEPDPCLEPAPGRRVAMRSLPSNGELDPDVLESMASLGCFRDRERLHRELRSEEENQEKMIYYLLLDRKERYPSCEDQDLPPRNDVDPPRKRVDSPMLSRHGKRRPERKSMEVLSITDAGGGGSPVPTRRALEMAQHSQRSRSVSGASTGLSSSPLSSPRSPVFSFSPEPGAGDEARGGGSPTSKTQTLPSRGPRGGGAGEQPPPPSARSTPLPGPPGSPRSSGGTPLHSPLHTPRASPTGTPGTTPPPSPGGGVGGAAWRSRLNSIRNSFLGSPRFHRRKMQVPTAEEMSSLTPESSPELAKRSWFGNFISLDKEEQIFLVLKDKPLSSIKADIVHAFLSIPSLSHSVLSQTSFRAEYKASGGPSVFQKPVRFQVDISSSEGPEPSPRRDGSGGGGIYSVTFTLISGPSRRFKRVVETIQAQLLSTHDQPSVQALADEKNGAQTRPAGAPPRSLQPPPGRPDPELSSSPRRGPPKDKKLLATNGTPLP
The note with it: at 0.1 µM.

The target of test [5] is T2, Serine/threonine-protein kinase BRSK1 (Homo sapiens). The following applies: at 1 µM.
Test [6] has as its target T3, Serine/threonine-protein kinase BRSK2 (Homo sapiens) (UniProt Q8IWQ3).
T3 sequence (whole entry): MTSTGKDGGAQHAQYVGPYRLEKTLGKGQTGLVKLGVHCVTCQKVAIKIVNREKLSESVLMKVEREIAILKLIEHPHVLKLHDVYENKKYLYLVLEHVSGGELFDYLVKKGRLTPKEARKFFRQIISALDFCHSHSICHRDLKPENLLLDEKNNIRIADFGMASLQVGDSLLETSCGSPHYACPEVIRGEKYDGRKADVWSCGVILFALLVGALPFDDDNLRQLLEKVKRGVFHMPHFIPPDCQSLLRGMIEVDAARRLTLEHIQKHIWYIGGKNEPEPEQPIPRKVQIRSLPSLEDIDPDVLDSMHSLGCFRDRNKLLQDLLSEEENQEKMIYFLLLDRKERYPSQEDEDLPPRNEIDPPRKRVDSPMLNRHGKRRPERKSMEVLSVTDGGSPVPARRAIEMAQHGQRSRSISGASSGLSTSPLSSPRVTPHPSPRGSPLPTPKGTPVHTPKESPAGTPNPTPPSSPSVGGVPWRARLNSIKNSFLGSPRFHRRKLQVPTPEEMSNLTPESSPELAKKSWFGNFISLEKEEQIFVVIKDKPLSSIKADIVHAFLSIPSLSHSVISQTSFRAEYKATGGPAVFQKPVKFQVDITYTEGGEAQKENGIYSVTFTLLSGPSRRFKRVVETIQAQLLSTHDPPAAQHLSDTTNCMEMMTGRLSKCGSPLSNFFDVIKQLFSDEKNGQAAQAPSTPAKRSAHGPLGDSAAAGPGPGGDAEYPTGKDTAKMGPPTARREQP
The following applies: at 0.1 µM.

Test [7] deals with T3, Serine/threonine-protein kinase BRSK2 (Homo sapiens). The following applies: at 1 µM.
Test [8] concerns the target Calcium/calmodulin-dependent protein kinase type 1D (Homo sapiens) (UniProt Q8IU85). The following applies: at 0.1 µM.
For test [9] the target is unchanged. The note with it: at 1 µM.
In test [10] the target is Calcium/calmodulin-dependent protein kinase type II subunit alpha (Homo sapiens) (UniProt Q9UQM7). The following applies: at 0.1 µM.
Sequence of Calcium/calmodulin-dependent protein kinase type II subunit alpha (Homo sapiens) (Q9UQM7 whole entry): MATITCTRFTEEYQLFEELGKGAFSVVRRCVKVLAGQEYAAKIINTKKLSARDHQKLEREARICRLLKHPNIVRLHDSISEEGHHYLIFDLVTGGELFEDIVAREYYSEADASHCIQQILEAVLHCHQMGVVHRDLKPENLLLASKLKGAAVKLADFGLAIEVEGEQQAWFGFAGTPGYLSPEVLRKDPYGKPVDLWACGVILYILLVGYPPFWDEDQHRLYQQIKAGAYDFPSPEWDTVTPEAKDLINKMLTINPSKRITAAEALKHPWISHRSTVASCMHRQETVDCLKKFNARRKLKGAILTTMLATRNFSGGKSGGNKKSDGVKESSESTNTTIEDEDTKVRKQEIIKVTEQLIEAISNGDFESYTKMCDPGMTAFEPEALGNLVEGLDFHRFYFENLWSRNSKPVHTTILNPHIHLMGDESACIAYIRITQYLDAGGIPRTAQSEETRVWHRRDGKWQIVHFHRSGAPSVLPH
The target is the same in test [11]. The following applies: at 1 µM.
Test [12] deals with Calcium/calmodulin-dependent protein kinase type II subunit delta (Homo sapiens) (UniProt Q13557). The note with it: at 0.1 µM.
Sequence of Calcium/calmodulin-dependent protein kinase type II subunit delta (Homo sapiens) (Q13557 whole entry): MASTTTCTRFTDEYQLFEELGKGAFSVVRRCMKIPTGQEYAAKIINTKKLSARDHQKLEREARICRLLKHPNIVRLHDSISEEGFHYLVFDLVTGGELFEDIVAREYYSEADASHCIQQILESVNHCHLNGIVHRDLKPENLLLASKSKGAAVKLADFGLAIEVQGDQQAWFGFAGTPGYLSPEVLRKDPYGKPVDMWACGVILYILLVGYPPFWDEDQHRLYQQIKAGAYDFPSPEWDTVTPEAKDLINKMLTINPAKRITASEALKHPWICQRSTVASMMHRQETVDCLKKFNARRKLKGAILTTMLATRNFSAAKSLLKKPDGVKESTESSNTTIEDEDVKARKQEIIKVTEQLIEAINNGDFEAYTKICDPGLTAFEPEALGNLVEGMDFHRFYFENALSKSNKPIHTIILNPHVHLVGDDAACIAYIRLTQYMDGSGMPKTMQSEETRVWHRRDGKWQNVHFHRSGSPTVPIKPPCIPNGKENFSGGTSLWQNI
For test [13] the target is unchanged. The note with it: at 1 µM.
Test [14] has as its target T4, Calcium/calmodulin-dependent protein kinase type IV (Homo sapiens) (UniProt Q16566).
T4 sequence (whole entry): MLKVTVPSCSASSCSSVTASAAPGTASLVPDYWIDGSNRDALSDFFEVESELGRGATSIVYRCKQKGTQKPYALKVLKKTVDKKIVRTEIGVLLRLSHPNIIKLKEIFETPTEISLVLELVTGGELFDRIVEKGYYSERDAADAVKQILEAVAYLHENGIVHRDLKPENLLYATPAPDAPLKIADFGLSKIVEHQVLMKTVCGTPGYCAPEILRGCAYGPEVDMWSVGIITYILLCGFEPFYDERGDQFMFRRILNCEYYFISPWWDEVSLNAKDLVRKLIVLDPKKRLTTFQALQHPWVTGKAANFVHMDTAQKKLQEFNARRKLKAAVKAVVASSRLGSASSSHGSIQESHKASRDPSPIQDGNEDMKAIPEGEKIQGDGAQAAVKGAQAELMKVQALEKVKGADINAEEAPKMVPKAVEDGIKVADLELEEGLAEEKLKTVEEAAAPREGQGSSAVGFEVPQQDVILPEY
The following applies: at 0.1 µM.

Test [15] has as its target T4, Calcium/calmodulin-dependent protein kinase type IV (Homo sapiens). The note with it: at 1 µM.
Test [16] has as its target T5, Serine/threonine-protein kinase Chk1 (Homo sapiens) (UniProt O14757).
T5 sequence (whole entry): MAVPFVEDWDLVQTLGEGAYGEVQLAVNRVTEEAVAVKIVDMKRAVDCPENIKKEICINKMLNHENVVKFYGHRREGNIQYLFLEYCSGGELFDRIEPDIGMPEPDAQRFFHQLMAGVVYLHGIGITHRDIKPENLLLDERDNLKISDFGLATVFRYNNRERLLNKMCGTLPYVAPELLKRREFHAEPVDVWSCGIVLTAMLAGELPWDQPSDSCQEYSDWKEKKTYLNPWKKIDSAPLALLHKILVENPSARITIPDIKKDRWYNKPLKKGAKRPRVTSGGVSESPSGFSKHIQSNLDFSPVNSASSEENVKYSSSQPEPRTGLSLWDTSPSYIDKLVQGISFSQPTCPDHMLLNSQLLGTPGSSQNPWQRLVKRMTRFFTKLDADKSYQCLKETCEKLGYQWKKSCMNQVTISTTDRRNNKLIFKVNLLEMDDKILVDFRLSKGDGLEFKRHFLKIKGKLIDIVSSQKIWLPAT
The following applies: at 0.1 µM.

Test [17] has as its target T5, Serine/threonine-protein kinase Chk1 (Homo sapiens). The following applies: at 1 µM.
Test [18] addresses Serine/threonine-protein kinase Chk2 (Homo sapiens) (UniProt O96017). The following applies: at 0.1 µM.
Test [19] has the same target. The following applies: at 1 µM.
The target in test [20] is Death-associated protein kinase 1 (Homo sapiens) (UniProt P53355). The following applies: at 0.1 µM.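 Also: reported figure is the mean inhibition of DAPK1.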
Sequence of Death-associated protein kinase 1 (Homo sapiens) (P53355 whole entry, looked up): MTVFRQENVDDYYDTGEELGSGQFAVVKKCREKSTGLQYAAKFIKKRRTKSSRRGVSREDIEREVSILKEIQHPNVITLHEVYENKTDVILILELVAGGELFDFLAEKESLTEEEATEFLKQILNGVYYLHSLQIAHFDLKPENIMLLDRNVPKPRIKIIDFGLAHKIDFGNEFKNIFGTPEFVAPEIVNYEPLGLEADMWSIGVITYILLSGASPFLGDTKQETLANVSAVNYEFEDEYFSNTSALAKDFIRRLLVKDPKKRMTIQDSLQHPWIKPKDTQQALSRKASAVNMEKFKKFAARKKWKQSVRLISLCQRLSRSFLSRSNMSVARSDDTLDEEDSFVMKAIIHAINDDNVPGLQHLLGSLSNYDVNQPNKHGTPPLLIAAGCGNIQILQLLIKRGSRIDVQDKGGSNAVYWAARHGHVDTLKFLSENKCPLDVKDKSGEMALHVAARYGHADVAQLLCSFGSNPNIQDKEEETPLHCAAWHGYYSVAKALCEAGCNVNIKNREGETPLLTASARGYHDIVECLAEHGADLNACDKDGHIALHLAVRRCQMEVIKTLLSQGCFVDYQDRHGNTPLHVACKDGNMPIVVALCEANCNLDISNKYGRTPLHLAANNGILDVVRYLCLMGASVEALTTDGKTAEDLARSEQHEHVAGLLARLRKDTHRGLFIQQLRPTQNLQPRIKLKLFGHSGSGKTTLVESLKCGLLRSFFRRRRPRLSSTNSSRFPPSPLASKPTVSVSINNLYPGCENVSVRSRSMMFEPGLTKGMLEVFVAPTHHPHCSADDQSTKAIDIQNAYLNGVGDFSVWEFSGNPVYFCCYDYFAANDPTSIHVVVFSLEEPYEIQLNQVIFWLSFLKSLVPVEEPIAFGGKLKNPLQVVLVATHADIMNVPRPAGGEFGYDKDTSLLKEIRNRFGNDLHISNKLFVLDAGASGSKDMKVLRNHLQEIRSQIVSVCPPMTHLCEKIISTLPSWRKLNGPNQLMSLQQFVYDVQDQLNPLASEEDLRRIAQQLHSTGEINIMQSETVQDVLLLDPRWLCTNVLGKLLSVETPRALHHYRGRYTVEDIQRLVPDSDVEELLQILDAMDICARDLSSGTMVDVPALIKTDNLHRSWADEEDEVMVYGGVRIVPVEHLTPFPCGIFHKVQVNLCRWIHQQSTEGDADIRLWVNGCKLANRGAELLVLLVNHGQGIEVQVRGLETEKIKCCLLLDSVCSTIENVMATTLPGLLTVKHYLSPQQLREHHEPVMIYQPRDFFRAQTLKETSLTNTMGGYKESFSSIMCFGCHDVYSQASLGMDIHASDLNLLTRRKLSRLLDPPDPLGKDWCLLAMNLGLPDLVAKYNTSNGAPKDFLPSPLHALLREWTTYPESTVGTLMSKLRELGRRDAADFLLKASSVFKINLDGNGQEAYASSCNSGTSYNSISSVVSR

Sequence of Serine/threonine-protein kinase Chk2 (Homo sapiens) (O96017 whole entry): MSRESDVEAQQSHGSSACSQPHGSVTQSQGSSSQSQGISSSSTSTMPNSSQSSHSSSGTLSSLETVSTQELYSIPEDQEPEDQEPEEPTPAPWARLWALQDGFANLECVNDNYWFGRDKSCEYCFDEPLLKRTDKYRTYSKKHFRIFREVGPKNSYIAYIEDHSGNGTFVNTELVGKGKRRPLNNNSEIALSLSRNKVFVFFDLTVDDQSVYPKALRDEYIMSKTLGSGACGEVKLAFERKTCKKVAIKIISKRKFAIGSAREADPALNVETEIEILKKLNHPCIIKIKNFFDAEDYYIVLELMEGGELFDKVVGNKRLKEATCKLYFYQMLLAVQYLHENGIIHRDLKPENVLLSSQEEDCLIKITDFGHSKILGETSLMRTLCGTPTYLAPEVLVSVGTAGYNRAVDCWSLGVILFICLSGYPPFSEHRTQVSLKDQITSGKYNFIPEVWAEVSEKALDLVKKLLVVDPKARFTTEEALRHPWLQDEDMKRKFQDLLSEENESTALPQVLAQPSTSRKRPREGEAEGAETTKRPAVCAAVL
Sequence of Calcium/calmodulin-dependent protein kinase type 1D (Homo sapiens) (Q8IU85 whole entry, looked up): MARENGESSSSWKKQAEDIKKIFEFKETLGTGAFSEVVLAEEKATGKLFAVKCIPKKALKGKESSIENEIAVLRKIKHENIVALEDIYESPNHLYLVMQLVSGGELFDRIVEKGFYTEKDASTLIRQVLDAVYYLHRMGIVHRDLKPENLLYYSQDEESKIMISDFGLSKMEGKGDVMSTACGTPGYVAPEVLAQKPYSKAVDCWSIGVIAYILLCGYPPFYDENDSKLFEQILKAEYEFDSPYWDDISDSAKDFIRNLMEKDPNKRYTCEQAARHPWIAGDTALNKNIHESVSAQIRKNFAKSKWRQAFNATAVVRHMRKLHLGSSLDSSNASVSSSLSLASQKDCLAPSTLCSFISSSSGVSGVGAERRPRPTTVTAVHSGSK
Sequence of 5'-AMP-activated protein kinase catalytic subunit alpha-2 (Homo sapiens) (P54646 whole entry, looked up): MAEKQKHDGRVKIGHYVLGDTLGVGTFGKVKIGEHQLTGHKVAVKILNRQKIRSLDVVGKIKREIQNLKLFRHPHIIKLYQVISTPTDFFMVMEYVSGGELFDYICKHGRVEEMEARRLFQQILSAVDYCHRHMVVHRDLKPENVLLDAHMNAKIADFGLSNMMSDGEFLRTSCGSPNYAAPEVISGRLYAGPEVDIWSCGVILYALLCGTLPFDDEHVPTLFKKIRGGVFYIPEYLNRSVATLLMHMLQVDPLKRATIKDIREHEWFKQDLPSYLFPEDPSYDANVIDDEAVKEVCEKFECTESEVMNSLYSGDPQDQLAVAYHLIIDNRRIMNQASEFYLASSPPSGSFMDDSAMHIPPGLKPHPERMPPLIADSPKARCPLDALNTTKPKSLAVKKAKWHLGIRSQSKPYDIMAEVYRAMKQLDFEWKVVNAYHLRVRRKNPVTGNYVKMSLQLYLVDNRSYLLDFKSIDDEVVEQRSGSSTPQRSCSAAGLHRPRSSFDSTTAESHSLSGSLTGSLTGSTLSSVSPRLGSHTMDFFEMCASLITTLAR

For `O=C1Nc2ccc(I)cc2C1=Cc1cc(Br)c(O)c(Br)c1`, the inhibition (in general, the change of the read-out against control, counted positive when it falls) in test [1] is 3.18%; in test [2], -1.04%; in [3] it was 3.51%; in test [4], 3.87%; in test [5] it was 0.15%; in [6], 0.3%. For the same compound, the inhibition in test [7] stood at 2.23%; in test [8], 1.27%; in test [9], 2.96%; in [10], 4.96%; in test [11] it was 7.25%; in test [12] it was 3.27%. Further, the inhibition in test [13] is 9.08%; in [14], 0.52%; in test [15], 4.99%; in test [16], 0.05%; in [17], -0.68%; in test [18], 4.44%. Also, the inhibition in test [19] amounted to 9.44%; in test [20], 1.46%.

On to `Fc1ccc(-c2ncn(C3CCNCC3)c2-c2ccnc(Oc3ccc(F)c(F)c3)n2)cc1`, for which the inhibition in test [1] came to 4.77%; in test [2] it was 2.44%; in test [3], 6.58%; in test [4] it was 1.29%; in [5], 3.93%; in [6], 3.75%. Also, the inhibition in [7] was 5.29%; in test [8], -1.15%; in test [9] it was -1.08%; in test [10], 2.48%; in test [11], 0.43%; in [12], 1.91%. Further, the inhibition is 4.38% in [13]; -2.42% in test [14]; -1.76% in test [15]; -3.21% in test [16]; 5.61% in test [17]; 2.5% in [18]. The inhibition in [19] is 2.87%; in [20] it was 3.38%.

As to `COc1ccc2cc(-c3c(-c4ccncc4)nc(-c4ccc(S(C)(=O)=O)cc4C)n3C)ccc2c1`, the inhibition is 3.5% in test [1]; -2.12% in test [2]; 4.31% in test [3]; 1.72% in [4]; 1.23% in [5]; 1.12% in test [6]. Further, the inhibition was found to be 3.04% in test [7]; 1.08% in test [8]; 1.85% in test [9]; 2.82% in test [10]; 3.89% in test [11]; 3.49% in test [12]. Further, the inhibition in test [13] was 3.21%; in test [14], 0.37%; in test [15], 0.96%; in test [16], -2.73%; in test [17] it was -3.07%; in test [18], -2.23%. Further, the inhibition in [19] is -0.36%; in test [20], -2.52%.

Take `Fc1ccc(-c2ncn(CCCN3CCOCC3)c2-c2ccncc2)cc1`: the inhibition in [1] came out at 2.58%; in test [2] it was 0.22%; in test [3] it was 3.87%; in test [4], 1.09%; in test [5] it was 1.49%; in test [6], 1.32%. In addition, the inhibition in test [7] was -0.21%; in test [8], 1.77%; in [9], 1.54%; in [10], 0.57%; in [11], 1.91%; in test [12], 1.48%. Also, the inhibition in [13] was 2.85%; in test [14], 1.75%; in test [15], 2.08%; in test [16], 2.08%; in test [17], -1.19%; in test [18], -0.55%. Moreover, the values for the inhibition in test [19] and in test [20] were -1.12% and 0.52%, respectively.

These data come from ChEMBL document CHEMBL1961873, “Compounds: GSK PKIS; Assays: Nanosyn kinase panel” (2012).
